Laboratory results: PubChem BioAssay (EPA / NIEHS)
Inconclusive results are not listed. Active and inactive are the calls of the source. How the source made its calls: active means hit-call score of the fitted dose curve at least 0.9, where 1 is the maximum; inconclusive means response in the unintended direction; inactive means score below 0.9.

Experiments:
[1] = target: human Tropomyosin Receptor Kinase A (TRKA), NTRK1 (gene 4914) (UniProt P04629); test: NVS_ENZ_hTrkA: NovaScreen (NVS) Enzymatic Assay for human Tropomyosin Receptor Kinase A (TRKA) (AID 2283224)
Chain of human Tropomyosin Receptor Kinase A (TRKA), NTRK1 (gene 4914) (P04629 whole entry, looked up): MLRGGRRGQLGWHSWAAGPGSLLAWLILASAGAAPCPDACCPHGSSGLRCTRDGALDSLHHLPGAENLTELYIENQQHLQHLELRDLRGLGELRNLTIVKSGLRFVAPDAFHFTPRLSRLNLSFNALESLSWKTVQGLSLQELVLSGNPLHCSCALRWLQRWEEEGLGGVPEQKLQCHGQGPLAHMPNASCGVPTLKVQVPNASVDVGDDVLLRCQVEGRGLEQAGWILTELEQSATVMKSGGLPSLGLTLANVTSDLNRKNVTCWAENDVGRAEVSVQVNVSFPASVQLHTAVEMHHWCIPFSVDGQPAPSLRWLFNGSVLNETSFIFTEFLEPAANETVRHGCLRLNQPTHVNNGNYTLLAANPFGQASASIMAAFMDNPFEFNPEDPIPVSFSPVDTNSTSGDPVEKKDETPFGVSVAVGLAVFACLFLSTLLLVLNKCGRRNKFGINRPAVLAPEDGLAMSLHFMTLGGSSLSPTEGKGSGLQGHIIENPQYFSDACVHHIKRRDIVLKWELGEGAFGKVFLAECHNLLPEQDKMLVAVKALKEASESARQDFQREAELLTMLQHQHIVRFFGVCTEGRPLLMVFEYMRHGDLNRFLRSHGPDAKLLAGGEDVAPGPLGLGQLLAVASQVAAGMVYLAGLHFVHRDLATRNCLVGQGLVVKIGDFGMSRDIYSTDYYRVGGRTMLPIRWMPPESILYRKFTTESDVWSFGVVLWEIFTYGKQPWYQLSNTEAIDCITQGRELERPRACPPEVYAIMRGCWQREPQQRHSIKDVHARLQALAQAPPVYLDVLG
Procedure, shortened: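 Compounds were screened at 25 uM in duplicate, then concentration series to a 50 uM top for those meeting threshold (e.g. 30% inhibition). Enzyme was recombinant human TrkA, incubated 1 h. Product formation was quantified by fluorescence after mobility-shift separation.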

[2] = target: human Vascular Endothelial Growth Factor Receptor 3 (VEGFR3), FLT4 (gene 2324) (UniProt P35916); test: NVS_ENZ_hVEGFR3: NovaScreen (NVS) Enzymatic Assay for human Vascular Endothelial Growth Factor Receptor 3 (VEGFR3) (AID 2283229)
Chain of human Vascular Endothelial Growth Factor Receptor 3 (VEGFR3), FLT4 (gene 2324) (P35916 whole entry, looked up): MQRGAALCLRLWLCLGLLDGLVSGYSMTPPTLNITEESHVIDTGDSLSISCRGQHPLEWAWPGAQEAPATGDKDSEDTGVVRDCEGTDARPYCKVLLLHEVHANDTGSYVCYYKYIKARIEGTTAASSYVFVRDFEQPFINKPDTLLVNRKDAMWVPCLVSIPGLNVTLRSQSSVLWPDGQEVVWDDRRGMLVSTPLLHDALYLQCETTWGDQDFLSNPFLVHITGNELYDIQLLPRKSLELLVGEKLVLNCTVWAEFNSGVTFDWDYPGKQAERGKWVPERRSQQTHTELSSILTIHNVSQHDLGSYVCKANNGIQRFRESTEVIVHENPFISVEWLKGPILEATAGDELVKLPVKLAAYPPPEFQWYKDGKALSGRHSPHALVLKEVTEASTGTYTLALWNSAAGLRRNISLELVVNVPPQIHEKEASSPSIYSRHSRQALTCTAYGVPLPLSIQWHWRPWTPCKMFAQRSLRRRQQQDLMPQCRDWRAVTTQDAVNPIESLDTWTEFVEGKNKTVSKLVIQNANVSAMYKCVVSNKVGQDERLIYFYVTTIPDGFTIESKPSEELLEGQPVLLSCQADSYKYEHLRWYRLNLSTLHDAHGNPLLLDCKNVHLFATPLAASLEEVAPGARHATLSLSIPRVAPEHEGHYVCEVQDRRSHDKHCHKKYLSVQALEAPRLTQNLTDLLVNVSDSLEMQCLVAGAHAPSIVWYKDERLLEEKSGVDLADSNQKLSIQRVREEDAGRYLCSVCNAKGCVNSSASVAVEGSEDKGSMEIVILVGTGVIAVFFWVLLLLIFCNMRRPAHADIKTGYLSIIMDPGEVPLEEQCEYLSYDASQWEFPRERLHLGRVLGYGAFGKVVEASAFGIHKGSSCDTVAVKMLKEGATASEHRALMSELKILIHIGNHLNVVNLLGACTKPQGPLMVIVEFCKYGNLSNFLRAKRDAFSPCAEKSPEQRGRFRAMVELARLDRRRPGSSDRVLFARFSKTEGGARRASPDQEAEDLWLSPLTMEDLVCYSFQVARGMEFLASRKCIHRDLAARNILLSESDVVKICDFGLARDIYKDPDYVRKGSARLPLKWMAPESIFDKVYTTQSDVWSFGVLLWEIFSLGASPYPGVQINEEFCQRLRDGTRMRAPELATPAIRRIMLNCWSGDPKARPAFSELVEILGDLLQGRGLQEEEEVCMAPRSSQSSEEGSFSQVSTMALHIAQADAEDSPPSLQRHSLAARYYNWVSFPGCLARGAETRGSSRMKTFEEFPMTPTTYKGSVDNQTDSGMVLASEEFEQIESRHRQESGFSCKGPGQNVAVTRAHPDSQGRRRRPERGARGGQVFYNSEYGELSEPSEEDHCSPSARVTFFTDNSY
Procedure, shortened: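 Chemicals first run in duplicate at 25 uM, with actives re-tested in concentration series to a top of 50 uM. Recombinant VEGFR3 activity measured after 1 h via fluorescence with mobility-shift product separation; inhibition fitted relative to DMSO.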

[3] = target: sheep Cyclooxygenase-2 (Cox2), PTGS2 (gene 443460) (UniProt P79208); test: NVS_ENZ_oCOX2: NovaScreen (NVS) Enzymatic Assay for sheep Cyclooxygenase-2 (Cox2) (AID 2283231)
Chain of sheep Cyclooxygenase-2 (Cox2), PTGS2 (gene 443460) (P79208 whole entry, looked up): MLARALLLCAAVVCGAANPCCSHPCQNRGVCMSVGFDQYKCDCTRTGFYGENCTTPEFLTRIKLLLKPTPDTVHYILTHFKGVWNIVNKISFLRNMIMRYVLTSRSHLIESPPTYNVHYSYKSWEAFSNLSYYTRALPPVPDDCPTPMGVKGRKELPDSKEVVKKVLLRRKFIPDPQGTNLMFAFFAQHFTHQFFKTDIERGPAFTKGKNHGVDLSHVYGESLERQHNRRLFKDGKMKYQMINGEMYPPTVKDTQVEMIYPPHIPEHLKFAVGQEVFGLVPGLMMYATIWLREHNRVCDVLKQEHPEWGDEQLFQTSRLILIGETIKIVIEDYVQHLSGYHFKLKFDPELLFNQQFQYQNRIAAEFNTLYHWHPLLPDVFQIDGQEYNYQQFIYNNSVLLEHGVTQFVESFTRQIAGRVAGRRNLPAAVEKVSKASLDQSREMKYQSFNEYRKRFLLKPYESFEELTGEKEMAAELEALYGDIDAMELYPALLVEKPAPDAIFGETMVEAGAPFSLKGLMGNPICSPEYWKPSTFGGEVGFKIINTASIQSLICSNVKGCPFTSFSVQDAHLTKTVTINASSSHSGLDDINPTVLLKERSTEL
Procedure, shortened: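 Colorimetric absorbance read-out of COX activity, taken 0.66 hour post-dosing, using native protein from sheep placenta. Single-concentration duplicate screen (25 uM), then singleton concentration-response up to 50 uM for actives.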

Q: For `FC(F)(F)C(F)(F)C(F)(F)C(F)(F)C(F)(F)C(F)(F)CCI`, which outcome [1] is on record?
A: inactive

Q: What does the source list for `CC1=C(/C=C/C(C)=C/C=C/C(C)=C/CO)C(C)(C)CCC1`?
A: outcome [1]: inactive; outcome [2]: inactive; AC50 [3]: 15.5 µM (active)

Q: How did the outcome [2] turn out when `NCCO` was run?
A: inactive

Q: Which AC50 [3] does the source give for `C=CCOC(=O)c1ccccc1C(=O)OCC=C` here?
A: 5.13 µM (active)
